# Values joined by “and” are separate entries in the source; they are usually repeats but may differ in a detail not shown here. Equal entries are not always repeated. Active and inactive are the calls of the source.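 How the source made its calls, unless noted: active means normalized viability below 100% at a tested concentration; inactive means the rest.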
# Key:
# [1] = Wnt pathway potentiators raising nuclear beta-catenin – imaging, WNT3A-conditioned medium, mouse C2C12, NPC library, primary screen (AID 1117326; in the data active means nuclear beta-catenin stimulation mostly above about 4.2%, no sharp cut-off; inactive means mostly below about 10%); details: stronger effect = higher value
# [2] = stimulators of insulin release from INS-1E, primary screen, cell-based, 5 mM glucose, NPC library (AID 1117329;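 active means compound raises insulin release from rat beta cells at 5 mM glucose, no numeric limit stated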); details: rat INS-1E insulin secretion, at 10 µM, stronger effect = higher value
# [3] = growth inhibition of GSK3B-pretreated HCT116 cells – cell-based, CellTiter-Glo, 0.2 to 20 µM (AID 1117336;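 active means compounds lowering colon cancer cell viability after pretreatment blocking the GSK3B kinase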); details: HCT116 viability after GSK3B inhibitor, at 20 µM, stronger effect = higher value
# [4] = inhibition of endothelial tube formation, primary screen, imaging, VEGF stimulated, CD31 staining, tube area, NPC library (AID 1117340;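 active means compound that reduces growth-factor-driven endothelial tube area in a mixed cell culture, no cutoff stated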); details: VEGF-stimulated ADSC/ECFC co-culture, at 10 µM, stronger effect = higher value
# [5] = GLP1 release stimulators, primary, NCI-H716, NPC library (AID 1117341;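 active means compound raises GLP1 secretion from the human gut endocrine cells, with no numeric limit stated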); details: NCI-H716 cells, at 10 µM, stronger effect = higher value
# [6] = HCT116 colon cancer cell growth inhibition, primary screen, CellTiter-Glo luminescence, NPC library (AID 1117342;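 active means compounds that lower survival of HCT116 colon cancer cells in the luminescence readout, no numeric limit stated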); details: at 20 µM (top of the series)
# [7] = reduced SW480 viability measured with CellTiter-Glo, NPC library, primary (AID 1117343;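 active means compounds that lower viability of the colon cancer cells in the luminescence readout, with no numeric limit stated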); details: CellTiter-Glo luminescence; at 20 µM (top of the series)
# [8] = NPC library primary testing for decreased DLD-1 cell viability via CellTiter-Glo (AID 1117346;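 active means compounds that lower survival of DLD-1 colon cancer cells in the luminescence readout, no cutoff given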); details: DLD-1 viability, CellTiter-Glo luminescence; at 20 µM (top of the series)
# [9] = biological target: 6-phosphogluconate dehydrogenase, decarboxylating (Homo sapiens) (UniProt P52209); assay: inhibition of human phosphogluconate dehydrogenase – biochemical, recombinant enzyme, NADPH absorbance, primary screen (AID 1159550;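 active means at least 20% inhibition of 6-phosphogluconate dehydrogenase activity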); details: recombinant 6PGD, NADPH absorbance 341 nm; at 10 µM; stronger effect = higher value
# [10] = modulation of C. elegans fzo-1 (AID 1259413; call rule not given here;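 further: fzo-1 mutant C. elegans worms in liquid wells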); details: C. elegans fzo-1 modulator screen, mean read-out; stronger effect = higher value
# [11] = EMT-state selective cytotoxicity in co-culture – imaging, PC-3E GFP, TEM4-18 mCherry, primary screen (AID 1345086;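 active means compounds killing one labelled cell type while sparing the other, by normalised counts and ratio limits, not self-fluorescent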;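 on all read-outs here: cells exposed to compound for 72 h before imaging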;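 on red/green cell ratio (normalised): normalised mesenchymal count divided by normalised epithelial count so high means epithelial killing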); details: PC-3E GFP / TEM4-18 mCherry co-culture, imaging cell counts, at 1 µM; for red/green cell ratio (normalised): actives lie on both sides, counts scaled to control wells, 1 = unselective
# [12] = MELAS cybrid and Rieske KO viability enhancers – cell-based, MELAS cybrids, Rieske KO mouse fibroblasts, CellTiter-Glo, primary screen (AID 1508586;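 active means mean z-score across replicates of 1.96 or higher in either the MELAS or the Rieske mutant cell line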;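 further: z relative to plate mean and SD of compound and empty wells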); details: low glucose
# [13] = drug combination growth inhibition, ovarian cancer – cell-based, oncology-focused library, rucaparib conditional, profiling panel (AID 1508598); details: patient-derived ovarian cancer cells, CellTiter-Glo viability, 144 h, stronger effect = lower value
# [14] = biological target: NAD(+) hydrolase SARM1 (Homo sapiens) (UniProt Q6SZW1); assay: blocking NAD cleavage by SARM1 SAM-TIR – cell lysate, NAD-Glo luminescence (AID 1508614;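 active means compound whose remaining NAD level is above about 45 nM, limit read from the data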); details: SAM-TIR HEK293T lysate NADase, at 1 µM, stronger effect = higher value
# [15] = biological target: Mitogen-activated protein kinase 7 (Homo sapiens) (UniProt Q13164); assay: Gal4-ERK5 driven luciferase induction – cell-based, HTS, primary screen (AID 1508626;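 active means luciferase signal above three times the same-plate solvent-only control wells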;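 further: luciferase driven by Gal4-ERK5 fusion binding five Gal4 sites before minimal TATA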); details: HeLa Gal4-ERK5 transactivation, 18 h, at 5 µM, stronger effect = higher value
# [16] = system: F380Y; assay: BK channel mutant inhibitors and activators – cell-based, U2OS BacMam, thallium flux, beta subunits, selectivity assay, profiling panel (AID 1259406;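 active means thallium flux through the channel raised or lowered by more than 3 SD from vehicle-only wells, actives on both sides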;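 further: initial slope of Thallos dye fluorescence rise after thallium is added; log ratio against the mean of 0.3% DMSO vehicle wells on the same plate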); details: U2OS BacMam BK variants, at 30 µM
# [17] = system: F380Y/beta1; assay: as above; details: U2OS BacMam BK variants, at 30 µM
# [18] = system: F380Y/beta2Delta; assay: as above; details: U2OS BacMam BK variants, at 30 µM
# [19] = system: F380Y/beta4; assay: as above; details: U2OS BacMam BK variants, at 30 µM
# [20] = measured here: epithelial PC-3E GFP cell survival
# [21] = measured here: mesenchymal TEM4-18 mCherry cell survival
# [22] = MELAS cybrid survival, CellTiter-Glo 48 h, stronger effect = higher value
# [23] = Rieske KO mouse fibroblast survival, CellTiter-Glo 72 h
# Chain of Mitogen-activated protein kinase 7 (Homo sapiens) (Q13164 whole entry, looked up, the tested form may be a part): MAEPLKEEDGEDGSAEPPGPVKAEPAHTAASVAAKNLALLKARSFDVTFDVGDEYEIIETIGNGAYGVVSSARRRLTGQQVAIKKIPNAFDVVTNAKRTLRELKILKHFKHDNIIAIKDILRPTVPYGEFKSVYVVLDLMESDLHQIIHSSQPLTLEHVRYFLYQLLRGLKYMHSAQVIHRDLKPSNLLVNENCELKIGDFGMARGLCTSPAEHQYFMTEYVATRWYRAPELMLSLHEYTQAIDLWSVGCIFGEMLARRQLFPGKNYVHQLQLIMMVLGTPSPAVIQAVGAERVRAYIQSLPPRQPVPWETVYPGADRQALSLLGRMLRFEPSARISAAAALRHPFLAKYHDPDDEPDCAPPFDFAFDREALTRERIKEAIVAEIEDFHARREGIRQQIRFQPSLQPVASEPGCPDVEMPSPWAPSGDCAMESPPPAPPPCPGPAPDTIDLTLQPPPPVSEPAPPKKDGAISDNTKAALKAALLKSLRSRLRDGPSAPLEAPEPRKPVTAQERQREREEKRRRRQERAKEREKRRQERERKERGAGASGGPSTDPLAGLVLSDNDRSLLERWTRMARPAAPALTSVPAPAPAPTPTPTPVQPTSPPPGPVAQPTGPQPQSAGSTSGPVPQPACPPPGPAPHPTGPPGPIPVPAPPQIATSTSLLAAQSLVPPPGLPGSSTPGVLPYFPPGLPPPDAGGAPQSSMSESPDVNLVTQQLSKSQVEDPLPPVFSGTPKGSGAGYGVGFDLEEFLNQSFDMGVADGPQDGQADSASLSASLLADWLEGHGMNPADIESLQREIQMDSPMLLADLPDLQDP
# Chain of 6-phosphogluconate dehydrogenase, decarboxylating (Homo sapiens) (P52209 whole entry, looked up): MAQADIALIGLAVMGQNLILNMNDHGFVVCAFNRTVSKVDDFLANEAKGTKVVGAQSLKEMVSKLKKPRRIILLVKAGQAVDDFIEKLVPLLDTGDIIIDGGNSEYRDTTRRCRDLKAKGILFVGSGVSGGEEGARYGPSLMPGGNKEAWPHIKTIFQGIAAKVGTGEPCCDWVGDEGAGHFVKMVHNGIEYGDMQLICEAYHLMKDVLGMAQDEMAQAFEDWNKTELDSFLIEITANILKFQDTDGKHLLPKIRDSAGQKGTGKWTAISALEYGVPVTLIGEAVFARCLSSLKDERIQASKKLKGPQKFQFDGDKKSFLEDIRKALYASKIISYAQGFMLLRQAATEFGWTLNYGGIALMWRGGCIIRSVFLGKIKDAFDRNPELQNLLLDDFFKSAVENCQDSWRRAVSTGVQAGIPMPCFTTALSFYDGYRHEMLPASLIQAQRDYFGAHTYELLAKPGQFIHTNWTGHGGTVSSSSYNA
# Chain of NAD(+) hydrolase SARM1 (Homo sapiens) (Q6SZW1 whole entry, looked up, the tested form may be a part): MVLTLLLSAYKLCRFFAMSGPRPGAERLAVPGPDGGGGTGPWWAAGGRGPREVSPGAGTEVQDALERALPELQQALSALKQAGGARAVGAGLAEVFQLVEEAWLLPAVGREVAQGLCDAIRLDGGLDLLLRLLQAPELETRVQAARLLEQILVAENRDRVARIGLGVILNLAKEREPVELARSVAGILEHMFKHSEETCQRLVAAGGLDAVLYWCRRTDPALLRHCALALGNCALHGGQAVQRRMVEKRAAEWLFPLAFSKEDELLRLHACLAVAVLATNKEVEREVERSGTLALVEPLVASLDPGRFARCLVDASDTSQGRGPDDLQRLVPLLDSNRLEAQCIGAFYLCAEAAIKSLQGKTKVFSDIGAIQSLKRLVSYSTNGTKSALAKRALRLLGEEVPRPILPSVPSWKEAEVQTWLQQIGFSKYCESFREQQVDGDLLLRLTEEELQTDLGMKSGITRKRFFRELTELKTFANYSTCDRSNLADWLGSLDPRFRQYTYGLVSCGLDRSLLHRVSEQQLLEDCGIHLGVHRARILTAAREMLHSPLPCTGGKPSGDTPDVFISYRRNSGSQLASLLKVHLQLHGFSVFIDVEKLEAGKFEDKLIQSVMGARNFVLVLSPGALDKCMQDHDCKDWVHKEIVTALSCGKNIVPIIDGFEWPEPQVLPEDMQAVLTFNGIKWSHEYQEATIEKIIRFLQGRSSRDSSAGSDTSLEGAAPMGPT
smiles,measurement,setting,value
O=c1[nH]cnc2[nH]ncc12,nuclear beta-catenin stimulation,[1]; at 10 µM,-0.8% (inactive)
same,nuclear beta-catenin stimulation,"[1]; stimulation, at 2 µM",1%
same,insulin secretion stimulation,[2],-2.4% (inactive)
same,viability decrease,[3],3.7% (inactive)
same,tube area decrease,[4],-6.1% (inactive)
same,GLP1 secretion stimulation,[5],0.1% (inactive)
same,inhibition of viability,[6],2.7% (inactive)
same,viability decrease (inhibition),[7],25% (inactive)
same,viability decrease (inhibition),[8],-0.95% (inactive)
same,inhibition,[9],10.8% (inactive)
same,mean signal,[10],267 (inactive)
same,red/green cell ratio (normalised),[11],1.08 (inactive)
same,normalised cell number,[11]; [20],1.06
same,normalised cell number,[11]; [21],1.15
same,z-score,[12]; [22],0.356 (inactive) and -0.148 (inactive) and 0.116 (inactive)
same,z-score,[12]; [23],-0.183 and 0.499 and -0.321
same,viability,"[13]; at 0.000305 µM, OCI-C5x cells, with rucaparib 10 µM, 100% = cells with rucaparib alone",116% (inactive)
same,viability,"[13]; at 0.000305 µM, OCI-C5x cells, without rucaparib",122% (inactive)
same,viability,"[13]; at 0.000305 µM, OCI-P5x cells, with rucaparib 20 µM, 100% = cells with rucaparib alone",106% (inactive)
same,viability,"[13]; at 0.000305 µM, OCI-P5x cells, without rucaparib",127% (inactive)
same,viability,"[13]; at 0.00122 µM, OCI-C5x cells, with rucaparib 10 µM, 100% = cells with rucaparib alone",124% (inactive)
same,viability,"[13]; at 0.00122 µM, OCI-C5x cells, without rucaparib",130% (inactive)
same,viability,"[13]; at 0.00122 µM, OCI-P5x cells, with rucaparib 20 µM, 100% = cells with rucaparib alone",105% (inactive)
same,viability,"[13]; at 0.00122 µM, OCI-P5x cells, without rucaparib",118% (inactive)
same,viability,"[13]; at 0.00488 µM, OCI-C5x cells, with rucaparib 10 µM, 100% = cells with rucaparib alone",118% (inactive)
same,viability,"[13]; at 0.00488 µM, OCI-C5x cells, without rucaparib",125% (inactive)
same,viability,"[13]; at 0.00488 µM, OCI-P5x cells, with rucaparib 20 µM, 100% = cells with rucaparib alone",98.6% (active)
same,viability,"[13]; at 0.00488 µM, OCI-P5x cells, without rucaparib",111% (inactive)
same,viability,"[13]; at 0.0195 µM, OCI-C5x cells, with rucaparib 10 µM, 100% = cells with rucaparib alone",114% (inactive)
same,viability,"[13]; at 0.0195 µM, OCI-C5x cells, without rucaparib",121% (inactive)
same,viability,"[13]; at 0.0195 µM, OCI-P5x cells, with rucaparib 20 µM, 100% = cells with rucaparib alone",104% (inactive)
same,viability,"[13]; at 0.0195 µM, OCI-P5x cells, without rucaparib",114% (inactive)
same,viability,"[13]; at 0.0781 µM, OCI-C5x cells, with rucaparib 10 µM, 100% = cells with rucaparib alone",117% (inactive)
same,viability,"[13]; at 0.0781 µM, OCI-C5x cells, without rucaparib",124% (inactive)
same,viability,"[13]; at 0.0781 µM, OCI-P5x cells, with rucaparib 20 µM, 100% = cells with rucaparib alone",99.6% (active)
same,viability,"[13]; at 0.0781 µM, OCI-P5x cells, without rucaparib",105% (inactive)
same,viability,"[13]; at 0.313 µM, OCI-C5x cells, with rucaparib 10 µM, 100% = cells with rucaparib alone",113% (inactive)
same,viability,"[13]; at 0.313 µM, OCI-C5x cells, without rucaparib",117% (inactive)
same,viability,"[13]; at 0.313 µM, OCI-P5x cells, with rucaparib 20 µM, 100% = cells with rucaparib alone",102% (inactive)
same,viability,"[13]; at 0.313 µM, OCI-P5x cells, without rucaparib",105% (inactive)
same,viability,"[13]; at 1.25 µM, OCI-C5x cells, with rucaparib 10 µM, 100% = cells with rucaparib alone",122% (inactive)
same,viability,"[13]; at 1.25 µM, OCI-C5x cells, without rucaparib",114% (inactive)
same,viability,"[13]; at 1.25 µM, OCI-P5x cells, with rucaparib 20 µM, 100% = cells with rucaparib alone",91.4% (active)
same,viability,"[13]; at 1.25 µM, OCI-P5x cells, without rucaparib",105% (inactive)
same,viability,"[13]; at 5 µM, OCI-C5x cells, with rucaparib 10 µM, 100% = cells with rucaparib alone",111% (inactive)
same,viability,"[13]; at 5 µM, OCI-C5x cells, without rucaparib",109% (inactive)
same,viability,"[13]; at 5 µM, OCI-P5x cells, with rucaparib 20 µM, 100% = cells with rucaparib alone",91.3% (active)
same,viability,"[13]; at 5 µM, OCI-P5x cells, without rucaparib",98% (active)
same,remaining NAD,[14],10 nM (inactive)
same,luciferase signal,[15],36 AU (inactive)
same,log fold change Tl+ flux,[16],0.0236 (inactive)
same,log fold change Tl+ flux,[17],0.000941 (inactive)
same,log fold change Tl+ flux,[18],-0.00565 (inactive)
same,log fold change Tl+ flux,[19],0.00785 (inactive)
NS(=O)(=O)c1cc2c(cc1Cl)NCNS2(=O)=O,nuclear beta-catenin stimulation,[1]; at 10 µM,0.4% (inactive)
same,nuclear beta-catenin stimulation,"[1]; stimulation, at 2 µM",0.8%
same,insulin secretion stimulation,[2],-1.9% (inactive)
same,viability decrease,[3],-1.55% (inactive)
same,tube area decrease,[4],-9% (inactive)
same,GLP1 secretion stimulation,[5],-0.3% (inactive)
same,inhibition of viability,[6],0.1% (inactive)
same,viability decrease (inhibition),[7],5.4% (inactive)
same,viability decrease (inhibition),[8],-1% (inactive)
same,inhibition,[9],-1.9% (inactive)
same,mean signal,[10],233 (inactive)
same,red/green cell ratio (normalised),[11],0.89 (inactive)
same,normalised cell number,[11]; [20],1.24
same,normalised cell number,[11]; [21],1.11
same,z-score,[12]; [22],-0.267 (inactive) and -0.584 (inactive)
same,z-score,[12]; [23],0.408 and -0.255
same,remaining NAD,[14],10 nM (inactive)
same,luciferase signal,[15],96 AU (inactive)
same,log fold change Tl+ flux,[16],-0.0347 (inactive)
same,log fold change Tl+ flux,[17],-0.00418 (inactive)
same,log fold change Tl+ flux,[18],-0.0515 (inactive)
same,log fold change Tl+ flux,[19],-0.0186 (inactive)
COCCOC(=O)C1=C(C)NC(C)=C(C(=O)OC(C)C)C1c1cccc([N+](=O)[O-])c1 (stereo not drawn),nuclear beta-catenin stimulation,[1]; at 10 µM,-0.6% (inactive)
same,nuclear beta-catenin stimulation,"[1]; stimulation, at 2 µM",1.2%
same,insulin secretion stimulation,[2],-0.5% (inactive)
same,viability decrease,[3],46.2% (inactive)
same,tube area decrease,[4],-1.2% (inactive)
same,GLP1 secretion stimulation,[5],-0.1% (inactive)
same,inhibition of viability,[6],77.9% (active)
same,viability decrease (inhibition),[7],55.7% (active)
same,viability decrease (inhibition),[8],27.1% (inactive)
same,inhibition,[9],2.88% (inactive)
same,mean signal,[10],225 (inactive)
same,red/green cell ratio (normalised),[11],1.09 (inactive)
same,normalised cell number,[11]; [20],1.07
same,normalised cell number,[11]; [21],1.17
same,z-score,[12]; [22],-0.249 (inactive) and 1.31 (inactive) and 0.763 (inactive)
same,z-score,[12]; [23],-0.137 and 1.51 and 1.35
same,remaining NAD,[14],10 nM (inactive)
same,luciferase signal,[15],48 AU (inactive)
same,log fold change Tl+ flux,[16],-0.0169 (inactive)
same,log fold change Tl+ flux,[17],0.0464 (inactive)
same,log fold change Tl+ flux,[18],-0.122 (active)
same,log fold change Tl+ flux,[19],-0.126 (active)

# — PubChem BioAssay
